Most compounds without a hit are left out; they make up all but 9.4% or so of the library.
Rab9 promoter act – Rab9 promoter activation; 2.8% of 320,000 active; Potency, µM (doses to about 9.22 µM), for the others: top-dose activation, negative = inhibition, most hits filed as activators; Huh7 Rab9 promoter-luciferase reporter, luminescence, 24 h; also: % of control where 0% means no effect; nearly all actives have a fitted effect of over 60% in size
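Huh7 cells stably carrying Rab9 promoter–luciferase reporter, plated 1500 cells/well, compound added after 2 h and incubated 24 h at 37 °C; luciferase luminescence then read after 10 min with detection reagent.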
FLuc counter – counter-screen for miR-21 project: firefly luciferase inhibitors or activators | purified FLuc, Km substrates, luminescence inhibition | Potency, µM (doses to about 57.5 µM), for the others: top-dose activity change, negative = inhibition, most hits filed as inhibitors | 6.9% of 360,000 active | AID 588342;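 also: plate controls were vehicle for no effect and reference inhibitor for full effect; nearly all actives have a fitted effect of over 55% in size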
Target sequence (P08659 whole entry, looked up): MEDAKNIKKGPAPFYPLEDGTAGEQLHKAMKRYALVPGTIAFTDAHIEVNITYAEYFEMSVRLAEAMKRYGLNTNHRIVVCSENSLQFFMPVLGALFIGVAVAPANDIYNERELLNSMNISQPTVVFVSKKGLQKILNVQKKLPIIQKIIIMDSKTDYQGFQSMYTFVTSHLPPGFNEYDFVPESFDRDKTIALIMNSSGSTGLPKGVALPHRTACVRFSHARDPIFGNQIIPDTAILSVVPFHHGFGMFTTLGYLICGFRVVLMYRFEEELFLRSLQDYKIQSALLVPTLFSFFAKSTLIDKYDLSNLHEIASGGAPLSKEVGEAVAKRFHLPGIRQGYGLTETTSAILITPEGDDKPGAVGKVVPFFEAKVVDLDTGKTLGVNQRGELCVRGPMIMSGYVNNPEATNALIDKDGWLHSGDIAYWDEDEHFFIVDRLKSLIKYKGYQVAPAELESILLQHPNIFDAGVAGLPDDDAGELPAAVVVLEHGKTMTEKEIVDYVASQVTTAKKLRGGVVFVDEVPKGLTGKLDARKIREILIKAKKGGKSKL
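Purified P. pyralis luciferase (10nM final) with 10uM D-luciferin and 10uM ATP (Km levels) in 50mM Tris acetate pH 7.5, 10mM Mg acetate, 0.01% Tween-20, 0.05% BSA; qHTS 6-point titration, ~60 µM downward; luminescence read.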
NPC1 prom act – NPC1 promoter activation; Potency, µM (top dose mostly 9.22 µM), without a hit: at the top dose activation, most hits filed as activators; 2.4% of 320,000 active; Huh7 NPC1 promoter luciferase reporter, 24 h; AID 485313; also: % of control where 0% means no effect; nearly all actives have a fitted effect of over 60% in size
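Luciferase expression driven by the NPC1 promoter was measured in stably transfected Huh7 cells after a 24 h compound incubation, using a luciferase reagent and a luminescence read.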
ELG1 genotox – genotoxicity induction in ELG1-luciferase HEK293T cells; HEK293T ELG1-luciferase reporter, luminescence, 16 h; Potency, µM (doses to about 46 µM), inactives show top-dose activity change, positive = activation, usual class: activators; 1.3% of 330,000 active; AID 504466; also: % of control where 0% means no effect; nearly all actives have a fitted effect of over 60% in size
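Luminescence read-out: rising ELG1-luciferase signal, reflecting elevated ELG1 protein under genetic stress, flags genotoxic compounds. Cells were treated for 16 hr at 37 °C before ONE-Glo detection.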
SMN2 splice up – SMN2 splice variant enhancement | AID 1458 | 2.8% of 210,000 active | HEK293 SMN2-luciferase splicing reporter, luminescence, 30-36 h | Potency, µM (series often up to 46.1 µM), without a hit: top-dose activity change, positive = activation, hits mostly activators; also: % of control where 0% means no effect; nearly all actives have a fitted effect of over 55% in size
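HEK293 cells carry an SMN2 […]–luciferase reporter in which exon 7 inclusion puts luciferase in frame. Cells were plated 10-12 h before compound addition, then incubated 30-36 h at 37C. ONE-Glo luminescence was read; sodium butyrate at 4.5 mM final served as control.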
ELG1 repair inh – blocks ELG1-dependent DNA repair in HEK293T cells; HEK293T ELG1-luciferase reporter, luminescence, 16 h; DNA damage induced by 5-fluorouridine; Potency, µM (titrated, usually from 46.1 µM), for inactives: top-dose activity change, negative = inhibition, hits mostly inhibitors; 2.3% of 330,000 active; AID 504467; also: % is scaled to controls: 0 for no effect and ±100 for the full control effect; nearly all actives have a fitted effect of over 55% in size
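In this reporter screen, reduction of luminescence relative to DMSO vehicle indicated activity. Compounds and 5-fluorouridine were added together to 2,000 cells per well, incubated for 16 hr at 37 °C, then developed with ONE-Glo.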
The depositor's hits bear a star; ? = inconclusive; / = no result given; [ ] = dose if it differs, or a comment. Calls follow the shape of the dose curve; as a rule, active = well fitted curve in the direction sought with a large enough effect; inconclusive = small, poorly fitted or top-dose-only effect, or another doubt; inactive = no such curve, though single readings can be large; an effect the other way counts as inactive or inconclusive. Potency is read from the fitted curve at half-maximal effect.

SMILES	Rab9 promoter act	FLuc counter	NPC1 prom act	ELG1 genotox	SMN2 splice up	ELG1 repair inh
COc1ccccc1-c1nnc(C2CCN(S(=O)(=O)c3ccc(CC(C)C)cc3)CC2)o1	/	-10%	/	/	-36%	/
Nc1ccc(CSc2ccc(Cl)cc2)cc1	?	27µM*	?	?	26%	?
CC(=O)Nc1ccc(S(=O)(=O)Nc2cccc(-c3ccc(N4CCC(C)CC4)nn3)c2)cc1	/	0.54µM*	/	/	/	/
CC(=O)N1SC(N)=NC1c1ccccc1 (centres undefined)	-9%	11%	-3%	-1%	10%	-6%
COc1cc(NC(=O)c2cccs2)c(OC)cc1NC(=O)CCC(=O)Nc1ccc2ncccc2c1	-5%	4%	0%	-14%	/	15µM*
NC(=O)C(=O)O	-18%[46.1 µM]	/	-8%[46.1 µM]	/	-4%	/
CN(C)c1ccc(C(=S)NC2CCCCC2)cc1	2.8µM*	4.8µM*	3.2µM*	18µM*	11µM*	?
O=C(Nc1ccc2c(c1)Cc1ccccc1-2)[C@@H]1[C@H](C(=O)O)[C@]2(Cl)C(Cl)=C(Cl)[C@@]1(Cl)C2(Cl)Cl	/	/	/	/	5%[9.22 µM]	/
COc1ccc(CC(=O)Nc2nc(-c3ccc(F)c(F)c3)cs2)cc1	0%	-2%	-4%	-18%	/	21µM*
Fc1ccc2nc(Nc3nc4c(F)cccc4s3)sc2c1	?	9.5µM*	?	2%	?	?
N/C(=N\OC(=O)c1cccc(F)c1)c1ccccc1	26%	0.67µM*	17%	?	2%	?
CC(=O)c1ccc(NC(=O)c2ccc3nc(-c4ccco4)c(-c4ccco4)nc3c2)cc1	-7%	12µM*	-8%	-8%	14%	?
COc1c(Cl)cc(C(=O)Nc2cc(-c3nc4ccccc4[nH]3)ccc2C)cc1Cl	/	?	/	/	-40%	/
Cc1ccccc1-c1nc(NC(=O)CSc2ncnc3sc4c(c23)CCCC4)ns1	/	0%	/	/	-6%	/
CC1CN(C(=O)CSc2nc(-c3ccc(F)cc3)cs2)CC(C)O1 (centres undefined)	0%	-3%	-1%	-2%	-46%	8%
COc1ccc(NC(=O)c2c(C)oc3ccc(O)c(CN4CCN(Cc5ccccc5)CC4)c23)cc1Cl	/	-1%	/	/	-14%	/
NC(N)=NC[C@H](N)C(=O)O	/	/	/	/	3%[9.22 µM]	/
CC(C)c1ccc(-c2nnc(N)s2)cc1	2.2µM*	1.9µM*	3.2µM*	18µM*	14µM*	?
O=C(c1cc(-c2ccc(Br)cc2)n[nH]1)N1CCN(S(=O)(=O)c2ccc(Cl)s2)CC1	/	-8%	/	/	/	/
COc1ccc(Cl)cc1NC(=O)Nc1ccc(C(=O)N2CCOCC2)cc1	0%	?	-3%	-2%	/	-15%
COc1ccc(NC(=O)CSc2nc(O)c(C/C=C/c3ccccc3)c(=O)[nH]2)cc1	/	5.4µM*	/	/	-3%	/
CC(C)(C)OC(=O)[C@H](C1N[C@@H](C(=O)O)C(C)(C)S1)N1C(=O)c2ccccc2C1=O (some centres undefined)	/	/	/	/	-1%[9.22 µM]	/
CCOC(=O)CNC(=O)c1ccc2c(c1)OCCO2	?	19µM*	?	?	18%	?
O=C(NCCc1ccccc1)c1ccc(Cl)c([N+](=O)[O-])c1	27%	?	23%	14%	?	?
COC(=O)c1sc(S(=O)(=O)NCc2cccs2)c(C(=O)OC)c1C	-4%	5%	-2%	-6%	-24%	15µM*
SMILES	Rab9 promoter act	FLuc counter	NPC1 prom act	ELG1 genotox	SMN2 splice up	ELG1 repair inh
Cn1ccc(NC(=O)c2ccc([N+](=O)[O-])cc2)n1	1%	3%	3%	0%	/	22%
COc1ccc(OCC(=O)NC(=S)NNC(=O)COc2ccc(Br)cc2Cl)cc1	0%	?	-2%	0%	9%	0%
Cc1cccc2c1-c1sc(C(=O)N3CCCCC3)cc1CO2	4µM*	13µM*	3.5µM*	?	/	?
COc1ccc2[nH]c3c(NCCC4=CCCCC4)ncnc3c2c1	-16%	11µM*	-23%	-3%	-34%	?
Brc1ccc(-c2cn3c(n2)SCC3)cc1	0.71µM*	5.4µM*	1.1µM*	10µM*	10µM*	?
O=C(Nc1ccc2c(c1)OCCO2)N1CCN(c2ccc(F)cc2)CC1	-6%	-16%	6%	20%	-50%	?
Cc1cc(=O)n(Cc2cccc(Cl)c2)c2c1c(C)nn2C	/	-13%	/	/	/	/
O=C(NC1CC2CCCC(C1)N2C(=O)NC1CCCCC1)c1ccc(F)cc1 (centres undefined)	-3%	6%	3%	1%	/	-13%
CN1OC(COC(=O)c2ccccc2)CC1c1ccccc1 (centres undefined)	8%	6.7µM*	?	3%	-13%	13%
Cc1ccc(CNc2ccc(N3CCOCC3)cc2)s1	3.5µM*	0.95µM*	2.5µM*	4.1µM*	18µM*	?
Cc1ccc(Nc2nnc(SCC(=O)Nc3ccc(S(=O)(=O)N4CCOCC4)cc3)s2)cc1	19%	3µM*	7%	?	6%	-2%
CN1CCN(/N=C/c2ccc(Br)cc2)CC1	?	?	?	?	25%	?
Cc1ccc(CN=C2Nc3ccccc3CS2)cc1	0.45µM*	0.6µM*	0.5µM*	2.6µM*	7.9µM*	?
